Our source for the inhibition values is ChEMBL document CHEMBL3433997, “St. Jude Leishmania screening dataset” (2016).

Holding throughout (type): functional
For assay [1], the target named is Solute carrier family 2, facilitated glucose transporter member 1 (Homo sapiens) (UniProt P11166). Description: ST_JUDE_LEISH: Cytotoxicity at 2uM final concentration against transgenic Leishmania Mexicana promastigotes LmGLUT1 that are glucose transport deficient and complemented with the human glucose transporter GLUT1. Activity is measured by DNA content using SYBR green in vitro.

The target in assay [2] is Hexose transporter 1 (Plasmodium falciparum) (UniProt O97467). Description: ST_JUDE_LEISH: Cytotoxicity at 2uM final concentration against transgenic Leishmania Mexicana promastigotes LmPfHT that are glucose transport deficient and complemented with the Plasmodium falciparum hexose transporter. Activity is measured by DNA content using SYBR green in vitro.
For assay [3], the target named is Glucose transporter (Leishmania mexicana) (UniProt O61059). As to the kind of experiment: ST_JUDE_LEISH: Cytotoxicity at 2uM final concentration against transgenic Leishmania Mexicana promastigotes LmGT2 that are glucose transport deficient and complemented with the L. Mexicana glucose transporter 2. Activity is measured by DNA content using SYBR green in vitro.

Chain of Solute carrier family 2, facilitated glucose transporter member 1 (Homo sapiens) (P11166 whole entry): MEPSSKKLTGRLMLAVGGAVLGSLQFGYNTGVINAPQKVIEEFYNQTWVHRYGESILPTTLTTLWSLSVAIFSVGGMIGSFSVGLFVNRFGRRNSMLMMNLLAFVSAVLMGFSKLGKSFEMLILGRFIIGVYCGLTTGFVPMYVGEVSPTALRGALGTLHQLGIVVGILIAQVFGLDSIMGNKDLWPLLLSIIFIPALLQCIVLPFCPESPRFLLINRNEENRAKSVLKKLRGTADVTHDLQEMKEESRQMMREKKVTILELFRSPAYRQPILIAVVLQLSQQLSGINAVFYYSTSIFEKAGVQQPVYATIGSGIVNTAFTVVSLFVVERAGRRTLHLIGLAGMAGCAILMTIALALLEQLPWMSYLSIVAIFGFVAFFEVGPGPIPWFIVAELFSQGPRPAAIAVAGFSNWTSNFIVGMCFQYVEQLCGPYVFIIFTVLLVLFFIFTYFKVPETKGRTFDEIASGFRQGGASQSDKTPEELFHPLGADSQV

Regarding `CCN(CC)CCCNc1nccc(N(C)c2ccc(NC(=O)Nc3cc(C(F)(F)F)ccc3F)cc2)n1`, the values for the inhibition in assay [1], in assay [2] and in assay [3] were 11.7%, 9.93% and 11.9%, respectively.

Consider `N=c1[nH]c2cccc3ccc4cccc1c4c32`, for which the inhibition in assay [1] turned out to be 9.96%; in assay [2] it was 9.29%; in assay [3] it was 7.95%.

Consider `Cc1cc(Nc2cccc(Cl)c2)nc2ccc(NC(=O)c3ccc(=O)[nH]c3)cc12`, for which the values for the inhibition in assay [1], in assay [2] and in assay [3] were 2.59%, 3.49% and 3.64%, respectively.

On to `CC(C)c1cccc(OCC2CCN(c3ncc(C(=O)NC4CC4)cc3Cl)CC2)c1`, for which the inhibition was 1.56% in assay [1], -0.04% in assay [2] and -0.2% in assay [3].

Regarding `c1cc(-c2cc3ccc(C4=NCCN4)cc3[nH]2)ccc1C1=NCCN1`, the inhibition came to 1.68% in assay [1], 2.57% in assay [2] and 0.39% in assay [3].

As for `CCC(C)CN1CCN(c2cc(NC(=O)c3cccs3)ccn2)C(C)C1` (configuration not stated), the results for the inhibition in assay [1], in assay [2] and in assay [3] were -1.02%, 2.3% and 1.68%, respectively.

As for `CC(C)(CNC(=O)[C@H]1CCCCN1)c1nc(-c2ccc(Cl)c(O)c2)c(-c2ccncc2)[nH]1`, the inhibition in assay [1] turned out to be 5.66%; in assay [2] it was 4.64%; in assay [3] it was 6.24%.

For `Cc1nc2c(-n3cc(Cn4ccnc4)c4ccccc43)ncnc2n1-c1ccc(Cl)cc1Cl`, the inhibition in assay [1] is 0.32%; in assay [2], 0.41%; in assay [3], -1%.

On to `O=C(Nc1cc(C(F)(F)F)ccc1N1CCOCC1)C(Cl)(Cl)Cl`, for which the inhibition in assay [1] worked out at 10.4%; in assay [2], 9.77%; in assay [3], 9.48%.

For `CCN1CCN(c2cc(C)c3cc(NC(=O)c4cccc([N+](=O)[O-])c4)ccc3n2)CC1`, the figures for the inhibition in assay [1], in assay [2] and in assay [3] were -0.98%, 0.44% and -1.42%, respectively.

Turning to `Cc1cc(N(C)C)nc(Nc2ccc(NC(=O)c3ccc(Br)o3)cc2)n1`, the inhibition in assay [1] amounted to 7.73%; in assay [2] it was 9.85%; in assay [3] it was 3.96%.

Take `CC(=O)Nc1ccc(S(=O)(=O)Nc2ccc(Nc3nc(C)cc(N4CCCCC4)n3)cc2)cc1`: the values for the inhibition in assay [1], in assay [2] and in assay [3] were 5.51%, 5.79% and 5.54%, respectively.

As for `CC1CN(c2cccc3c2nc(-c2cncc(C#N)c2)n3CCNCc2ccccc2)CC(C)O1` (configuration not stated), the inhibition in assay [1] was 3.09%; in assay [2] it was 2.38%; in assay [3], 2.56%.

In the case of `O=C(/C=C/c1ccc(Cl)c(Cl)c1)NCCCCCN1CCC(CCNC(=O)Cc2ccc(Cl)cc2)CC1`, the inhibition in assay [1] was 1.7%; in assay [2], 0.82%; in assay [3], 4.06%.

As to `CC1(C)Cc2c(oc3ncn(CCn4cnc5oc6c(c5c4=N)CC(C)(C)SC6)c(=N)c23)CS1`, the inhibition in assay [1] is -0.76%; in assay [2] it was 0.58%; in assay [3], -0.4%.

For `CCCCCCN1CCC(CNCc2cccc([N+](=O)[O-])c2)CC1`, the inhibition was determined as 5.28% in assay [1], 9.36% in assay [2] and 5.95% in assay [3].

`Cn1cnc(CCNC(=O)c2cccc(-c3cccc(-c4nc5cc(C(F)(F)F)ccc5[nH]4)c3)c2)c1`: the inhibition in assay [1] is -1.68%; in assay [2], 1%; in assay [3] it was -2.49%.

Take `CN(C)c1cc(NN=Cc2cc(Cl)ccc2O)nc(N(C)C)n1`: the inhibition in assay [1] came to 4.76%; in assay [2] it was 4.94%; in assay [3] it was 2.54%.

On to `C=CCc1ccc(C[C@H](NC(=O)OC(C)(C)C)C(=O)OC)cc1`, for which the inhibition in assay [1] was 22.2%; in assay [2], 40.4%; in assay [3], 34.5%.

With `COC(=O)c1ccc(CC(C)NCC(O)c2ccc(C(O)CNC(C)Cc3ccc(C(=O)OC)cc3)cc2)cc1` (configuration not stated), the inhibition in assay [1] was -0.44%; in assay [2], 1.69%; in assay [3], 0.96%.

Take `COc1cc(N)cc2sc(N)nc12`: the inhibition in assay [1] is -1.04%; in assay [2], 0.54%; in assay [3] it was 0.08%.

On to `CCC(CC)CN1C(=O)C(C)(c2ccccc2)N=C1N` (configuration not stated), for which the inhibition in assay [1] was -1.13%; in assay [2], -0.03%; in assay [3], -1.23%.

Regarding `COc1ccc2nccc([C@@H](O)CN3CCC(NCc4cc5c(Cl)cccc5[nH]4)CC3)c2c1`, the inhibition in assay [1] came to 10.6%; in assay [2], 14.7%; in assay [3], 2.34%.

On to `O=c1cc(NCCCNCc2ccc(Cl)c(Cl)c2)[nH]c2ccc(Oc3ccccc3)cc12`, for which the inhibition in assay [1] was -1.41%; in assay [2], -1.42%; in assay [3], -0.72%.

Regarding `CC(C)CCNCc1ccc(OCc2cccc(COc3ccc(CNCCC(C)C)cc3I)c2)c(I)c1`, the inhibition in assay [1] is 0.58%; in assay [2], -0.4%; in assay [3], -0.23%.

For the compound `O=C(Nc1cccc(C(F)(F)F)c1)c1ccc(S(=O)(=O)NC2CCN(CC3CCCCC3)CC2)cc1`, the inhibition in assay [1] came to 1.83%; in assay [2] it was 1.62%; in assay [3] it was 5.57%.

As to `CCN(CC)C(=O)C(=O)c1c[nH]c2ccc(Cl)cc12`, the figures for the inhibition in assay [1], in assay [2] and in assay [3] were 3.24%, 0.07% and 0.85%, respectively.

Turning to `N#Cc1ccc(CN2CCC(Oc3ccc(NC(=O)c4ccco4)cc3Cl)CC2)cc1`, the inhibition in assay [1] is 0.38%; in assay [2] it was 1.94%; in assay [3], 7.81%.

For the compound `Cc1ccc(C(=O)Cn2nc(-c3ccc(C)c(S(=O)(=O)N4CCCCC4)c3)ccc2=O)cc1`, the inhibition was determined as 8.67% in assay [1], 12.3% in assay [2] and 6.75% in assay [3].

Regarding `COCCOc1cccc(CN2CCC(c3cc4nc(C)cc(C(F)(F)F)n4n3)C2)c1` (configuration not stated), the inhibition in assay [1] was -2.12%; in assay [2], 4.65%; in assay [3], 0.83%.

For `CCOc1ccc2c(c1)OC(c1ccccc1)(C(F)(F)F)NC2=O` (configuration not stated), the inhibition in assay [1] is 0.56%; in assay [2], -0.92%; in assay [3], 1.65%.

For the compound `CN(C)CCOc1ccc(NC(=O)Nc2ccnc3c(Br)cccc23)cc1Cl`, the inhibition was 0.71% in assay [1], 0.76% in assay [2] and -0.85% in assay [3].

On to `CC(CN)OCn1cnc2c(N)ncnc21` (configuration not stated), for which the inhibition in assay [1] is 0.4%; in assay [2], 4.03%; in assay [3] it was 4.83%.

Consider `Cc1ccc(C(=O)Cn2nc(-c3ccc(C)c(S(=O)(=O)N4CCCC4)c3)ccc2=O)cc1`, for which the inhibition came out at 1.61% in assay [1], 0.61% in assay [2] and 2.62% in assay [3].
